Source: PubChem
Rows were chosen to be rich in hits. Some 19% of all compounds tested hit in one or more screens of this group.
HepG2 tox: kills HepG2 cells in TGF-b inhibitor counter-screen; AID 588856; 0.76% of 410,000 active; Potency, µM (doses to about 46.1 µM), usual class: cytotoxic; HepG2 CAGA-GFP viability, ATP luminescence, 18 h
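CellTiter-Glo luminescence gave cytotoxicity after 18 hours at 37 degrees C. The cells were HepG2 CAGA-GFP in 1% FBS DMEM, stimulated with 500 pg/mL TGF-beta after compound addition. %Activity was normalised to no-cell wells (complete cell-killing) and DMSO (no toxicity), and curves were fitted and classified.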
TDP1 inh: blocks human tyrosyl-DNA phosphodiesterase 1; Potency, µM (top dose mostly 130 µM), actives largely listed as inhibitors; Q9NUW8; recombinant TDP1, AlphaScreen DNA substrate cleavage; 0.28% of 350,000 active; AID 485290; further: nearly all actives have a fitted effect of over 40% in size
Target sequence (Q9NUW8 whole entry, looked up): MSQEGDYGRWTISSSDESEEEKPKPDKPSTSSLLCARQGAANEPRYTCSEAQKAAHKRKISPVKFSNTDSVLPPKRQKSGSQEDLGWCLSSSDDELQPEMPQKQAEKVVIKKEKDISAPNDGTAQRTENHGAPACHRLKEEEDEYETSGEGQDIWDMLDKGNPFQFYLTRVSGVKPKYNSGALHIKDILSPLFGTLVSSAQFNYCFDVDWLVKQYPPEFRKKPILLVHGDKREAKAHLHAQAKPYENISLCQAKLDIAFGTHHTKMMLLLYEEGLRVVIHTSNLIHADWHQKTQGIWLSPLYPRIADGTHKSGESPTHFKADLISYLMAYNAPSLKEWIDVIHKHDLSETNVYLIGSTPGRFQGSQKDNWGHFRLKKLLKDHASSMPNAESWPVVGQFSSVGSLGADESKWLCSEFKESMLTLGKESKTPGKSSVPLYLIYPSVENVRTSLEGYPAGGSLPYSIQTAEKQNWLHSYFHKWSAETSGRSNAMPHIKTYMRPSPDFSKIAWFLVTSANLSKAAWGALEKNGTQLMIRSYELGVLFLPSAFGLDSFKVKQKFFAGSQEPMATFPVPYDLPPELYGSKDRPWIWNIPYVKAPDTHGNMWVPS
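Signal: AlphaScreen proximity between streptavidin donor and anti-FITC acceptor beads on intact substrate. Reaction: Tdp1 1 nM, substrate 15 nM final, 5 min RT after 15 min compound preincubation.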
TDP1 cell CPT: DT40-hTDP1 cell growth loss with CPT | chicken DT40 Tdp1-/-;hTDP1 cells + 20 nM CPT, ATP luminescence, 48 h | Potency, µM (series often up to 46.2 µM), most hits filed as inhibitors | 12% of 420,000 active | AID 686979; further: nearly all actives have a fitted effect of over 55% in size
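Cell growth measured by CellTiter-Glo luminescence after a minimum 48 h, 37 C compound exposure with 20 nM CPT in Tdp1-knockout DT40 cells stably expressing hTDP1, seeded 400/well; qHTS titration format.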
IL-1B inflam inh: inhibitors of inflammasome signaling (IL-1 beta secretion) | THP-1 LPS/ATP IL-1B secretion, AlphaLISA, 16 h; hits give low values | activity change, % at 57.5 µM | 4.7% of 360,000 active; in the data active means activity change below about -50%; inconclusive means mostly about -30% to -49%
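Secreted IL-1B measured by AlphaLISA bead assay after 16 h compound exposure of THP-1 cells; compounds (final up to 57.5 uM) added 1 h before LPS (250 ng/mL) and ATP (1.25 mM) stimulation; lower signal means less secretion.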
TGFb inhibitor: inhibitors of TGF-b signaling; HepG2 CAGA-GFP TGF-b/SMAD3 reporter, GFP fluorescence, 18 h; TGF-beta stimulated, 500 pg/mL final; Potency, µM (doses to about 46.1 µM), usual class: inhibitors; 1.2% of 410,000 active; further: nearly all actives have a fitted effect of over 65% in size
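Using HEPG2 CAGA-GFP reporter cells at 1000 cells/well, we pinned test compounds, stimulated with recombinant TGF-beta (500 pg/mL final) and measured total well GFP after 18 h.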
DT40 TDP1 no CPT: qHTS for Inhibitors of human tyrosyl-DNA phosphodiesterase 1 (TDP1): qHTS in cells in absence of CPT | DT40 Tdp1-/- hTDP1 cells, no CPT, ATP luminescence, 48 h | Potency, µM (doses to about 46.2 µM), hits mostly inhibitors | 15% of 420,000 active | AID 686978, 2013; further: nearly all actives have a fitted effect of over 55% in size
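Chicken DT40 Tdp1-/- cells stably complemented with human TDP1 were seeded at 400 cells/well with DMSO in place of 20 nM camptothecin. After compound pinning, cells grew at least 48 hr at 37 °C; viability read by CellTiter-Glo luminescence.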
Hits are given with their value; ! = repeats disagree; [ ] = another dose, or the depositor's remark. Unless noted, the call rests on the fitted dose curve; in most records, active means well fitted curve in the direction sought with a large enough effect; inconclusive means small, poorly fitted or top-dose-only effect, or another doubt; inactive means no such curve, though single readings can be large; an effect the other way counts as inactive or inconclusive.

Screening Oc1ccc(/C=N/NC(=S)Nc2cccnc2)c(O)c1 returned HepG2 tox inactive, TDP1 inh inactive, TDP1 cell CPT inconclusive, IL-1B inflam inh -65, TGFb inhibitor inconclusive and DT40 TDP1 no CPT 8.2µM.
For COC(=O)C(CC(=O)c1ccc(Cl)cc1)c1ccccc1 (centres undefined) the results were HepG2 tox inactive, TDP1 cell CPT inconclusive, IL-1B inflam inh inactive, TGFb inhibitor inactive and DT40 TDP1 no CPT inactive.
CC(C)(C)OC(=O)N1Cc2ccccc2C[C@H]1C(=O)NCC(=O)NCC1CCCO1 (some centres undefined) was read as HepG2 tox inactive, TDP1 inh inactive, TDP1 cell CPT inactive, IL-1B inflam inh inactive, TGFb inhibitor inactive and DT40 TDP1 no CPT inactive.
For CC(=O)Oc1c(/C=C(\C#N)C(N)=O)[nH]c2ccccc12 the results were HepG2 tox inactive, TDP1 inh inactive, TDP1 cell CPT 16.4µM, IL-1B inflam inh inactive, TGFb inhibitor inconclusive and DT40 TDP1 no CPT inconclusive.
CCC1CCCCN1CCCNC(=O)c1cc2c(=O)n(CC)c3ccccc3c2s1 (centres undefined) was read as HepG2 tox inactive, TDP1 inh inactive, TDP1 cell CPT inconclusive, TGFb inhibitor inactive and DT40 TDP1 no CPT inconclusive.
CCN(CCc1ccccc1)c1ccc2c(c1)C1CC2CCN1C(=O)OCc1ccccc1 (centres undefined) was read as HepG2 tox inactive, TDP1 cell CPT inconclusive, IL-1B inflam inh inactive, TGFb inhibitor inactive and DT40 TDP1 no CPT inconclusive.
Screening Clc1ccc(-c2c[n+](Cc3ccc(Cl)cc3Cl)c3n2CCCCC3)cc1 returned HepG2 tox inactive, TDP1 inh inactive, TDP1 cell CPT 1.2µM, IL-1B inflam inh -81, TGFb inhibitor inactive and DT40 TDP1 no CPT 1.2µM.
COc1ccc(CNC(=O)C(c2cccs2)N(Cc2ccco2)C(=O)Cc2cccs2)cc1 (centres undefined) was read as HepG2 tox inactive, TDP1 inh inactive, TDP1 cell CPT inconclusive, IL-1B inflam inh inconclusive, TGFb inhibitor inactive and DT40 TDP1 no CPT 23.1µM.
`COc1ccc2[nH]c3nc(SCc4nnc(-c5ccc(C)cc5)o4)nnc3c2c1` gave HepG2 tox inactive, TDP1 inh inactive, TDP1 cell CPT 26µM, IL-1B inflam inh inactive, TGFb inhibitor inactive and DT40 TDP1 no CPT 16µM.
For Cc1cccc2sc(N(CCCN(C)C)C(=O)c3ccc(Cl)s3)nc12 the results were HepG2 tox inactive, TDP1 inh inactive, TDP1 cell CPT 23µM!, IL-1B inflam inh -62, TGFb inhibitor inconclusive and DT40 TDP1 no CPT inconclusive.
Screening CCOC(=O)[C@]12CCCC=C1N(Cc1cccc3ccccc13)C(=O)[C@H](CC(=O)NCc1ccc(OC)c(OC)c1)C2 returned TDP1 cell CPT inconclusive, IL-1B inflam inh -69 and DT40 TDP1 no CPT 16µM.
Screening NS(=O)(=O)c1ccc(CCNC(=O)CN2CCN(Cc3cccc4ccccc34)CC2)cc1 returned HepG2 tox inactive, TDP1 cell CPT inconclusive, IL-1B inflam inh inactive, TGFb inhibitor inactive and DT40 TDP1 no CPT inconclusive.
`COc1ccccc1CNS(=O)(=O)c1ccc(-n2cnnn2)c(OC)c1` gave HepG2 tox inactive, TDP1 inh inactive[0.0935 µM], TDP1 cell CPT inactive, IL-1B inflam inh inactive, TGFb inhibitor inactive and DT40 TDP1 no CPT inactive.
For CC1CN(C(=O)CCC(=O)NC2CCCCC2)c2ccccc2S1 (centres undefined) the results were HepG2 tox inactive, TDP1 cell CPT inconclusive, IL-1B inflam inh inconclusive, TGFb inhibitor inactive and DT40 TDP1 no CPT inconclusive.
Cc1ccc(C)c(N2CCN(S(=O)(=O)c3ccc4[nH]c5c(c4c3)CCCC5)CC2)c1 was read as HepG2 tox inactive, TDP1 inh inactive, TDP1 cell CPT inconclusive, TGFb inhibitor 12.6µM and DT40 TDP1 no CPT inconclusive.
`COc1cccc(/C=C(/C#N)c2nc3ccccc3[nH]2)c1OC(C)C(=O)O` (centres undefined) gave HepG2 tox inactive, TDP1 cell CPT inactive, IL-1B inflam inh inactive, TGFb inhibitor inactive and DT40 TDP1 no CPT inactive.
`O=c1c2ccccc2nnn1COc1ccc(Cl)cc1Br` gave HepG2 tox inactive, TDP1 inh inactive, TDP1 cell CPT inactive, IL-1B inflam inh inactive, TGFb inhibitor inactive and DT40 TDP1 no CPT inactive.
